Results filed as inconclusive are left out. Unmarked numbers belong to inactive results. Calls of active or inactive are those of the source. Calls come from the whole dose curve.

The values that follow come from PubChem BioAssay (NCATS).
% is set by controls: 0 for no effect and ±100 for the full control effect.

The assay can be described thus: Primary qHTS for Vero E6 cytotoxicity: counterscreen for inhibitors of SARS-S pseudo-typed particle cell entry (AID 1479150). The note with it: cell viability; series mostly up to 57.1 µM; activity change, negative = cytotoxicity: at the top concentration.
For `CN1CCN(C(=O)O[C@H]2c3nccnc3C(=O)N2c2ccc(Cl)cn2)CC1`, the “activity change, negative = cytotoxicity” value was 0.0334%.
Take `CCCC1CCCCN1` (configuration not stated): the “activity change, negative = cytotoxicity” value was 1.15%.
On to `Clc1ccc(CCC(Cn2ccnc2)Sc2c(Cl)cccc2Cl)cc1` (configuration not stated), for which the “activity change, negative = cytotoxicity” value is 3.79%.
On to `CC(C)(C)NCC(O)c1cc(Cl)c(N)c(Cl)c1` (configuration not stated), for which the compound was classed as inactive.
As for `CCC(COC(=O)c1cc(OC)c(OC)c(OC)c1)(c1ccccc1)N(C)C` (configuration not stated), the result was inactive.
Take `CC(=O)Nc1cc([As](=O)(O)O)ccc1O`: the “activity change, negative = cytotoxicity” value is 2.83%.
Take `CC(C)NCC(O)c1ccccc1Cl` (configuration not stated): the “activity change, negative = cytotoxicity” value is -16.4%.
On the same count and under the same terms, with `C=C1CC[C@@]2(O)[C@H]3Cc4ccc(O)c5c4[C@@]2(CCN3CC2CC2)[C@H]1O5` the figure was -9.24%.
On to `c1ccc2c(c1)Nc1ccccc1S2`, for which the “activity change, negative = cytotoxicity” value is -7.82%.
Regarding `C[C@]12CC[C@H]3[C@@H](CCC4=CC(=O)CC[C@@H]43)[C@@H]1CC[C@@H]2OC(=O)CCc1ccccc1`, the call was inactive.
For the compound `O=C1CC[C@@]2(O)[C@H]3Cc4ccc(O)c5c4[C@@]2(CCN3CC2CC2)[C@H]1O5`, the “activity change, negative = cytotoxicity” value is 2.42%.
Still for that read-out and setting: with `CCC(C(N)=O)N1CCCC1=O` (configuration not stated) the figure was -4.74%.
